About 83,000 compounds went through this panel and 20% of them were active in at least one assay; those are over-represented in the sample as a whole.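 Cell lines were cultured in 96-well plates, exposed to a single compound concentration, and assessed for percent growth 48 hours later.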 Active and inactive are the calls of the source. How the source made its calls: active means growth percent below 10; inactive means the rest.
Experiments:
Assay in all cases: NCI-60 one-dose screen, 48 h (100 = growth as untreated, 0 = no growth, -100 = all killed)
Conditions in all cases: 10 µM unless noted
DU-145 prostate = tested on: DU-145 prostate
K-562 leukemia = tested on: K-562 leukemia
MALME-3M melanoma = tested on: MALME-3M melanoma
MDA-MB-231 breast = tested on: MDA-MB-231 breast
RXF 393 renal = tested on: RXF 393 renal
SF-268 CNS = tested on: SF-268 CNS
SF-295 CNS = tested on: SF-295 CNS
SF-539 CNS = tested on: SF-539 CNS
UACC-257 melanoma = tested on: UACC-257 melanoma
M14 melanoma = tested on: M14 melanoma
HCT-15 colon = tested on: HCT-15 colon
HT29 colon = tested on: HT29 colon
SNB-75 CNS = tested on: SNB-75 CNS
SNB-19 CNS = tested on: SNB-19 CNS
U251 CNS = tested on: U251 CNS
PC-3 prostate = tested on: PC-3 prostate
SK-MEL-5 melanoma = tested on: SK-MEL-5 melanoma
UACC-62 melanoma = tested on: UACC-62 melanoma
LOX IMVI melanoma = tested on: LOX IMVI melanoma
SK-MEL-28 melanoma = tested on: SK-MEL-28 melanoma

Measured: growth

COC(=O)c1c(C)[nH]c(/C=C2\N=C(c3ccc[nH]3)C=C2OC)c1C
active: DU-145 prostate 9.5% | K-562 leukemia 4.3% | MALME-3M melanoma -69.3% | MDA-MB-231 breast -40.2% | RXF 393 renal -33.9% | SF-295 CNS -56.7% | SF-539 CNS -59.7% | UACC-257 melanoma -49% | M14 melanoma -24% | HCT-15 colon 0.837% | HT29 colon -13.8% | SNB-75 CNS -23.3% | U251 CNS -27.9% | PC-3 prostate 9.06% | SK-MEL-5 melanoma -99.7% | UACC-62 melanoma -62.8% | LOX IMVI melanoma -56.8% | SK-MEL-28 melanoma -27.8%
inactive: SF-268 CNS 18.3% | SNB-19 CNS 30.5%

COc1ccc(CC(C#N)c2ccc(Cl)cc2)cc1 (stereo not given)
inactive: DU-145 prostate 77.3% | K-562 leukemia 41.6% | MALME-3M melanoma 89.3% | MDA-MB-231 breast 79.7% | RXF 393 renal 92.1% | SF-268 CNS 78% | SF-295 CNS 78.9% | SF-539 CNS 85.1% | UACC-257 melanoma 91.7% | M14 melanoma 73.3% | HCT-15 colon 60.6% | HT29 colon 55.3% | SNB-75 CNS 75.9% | SNB-19 CNS 82.1% | U251 CNS 77.6% | PC-3 prostate 85.9% | SK-MEL-5 melanoma 76.8% | UACC-62 melanoma 69.6% | LOX IMVI melanoma 79.3% | SK-MEL-28 melanoma 91.5%

CSc1cccc([N+](=O)[O-])c1
inactive: DU-145 prostate 110% | K-562 leukemia 96.6% | MALME-3M melanoma 103% | MDA-MB-231 breast 101% | RXF 393 renal 99% | SF-268 CNS 110% | SF-295 CNS 106% | SF-539 CNS 96.2% | UACC-257 melanoma 103% | M14 melanoma 102% | HCT-15 colon 100% | HT29 colon 90.2% | SNB-75 CNS 115% | SNB-19 CNS 110% | U251 CNS 109% | PC-3 prostate 96.9% | SK-MEL-5 melanoma 99.8% | UACC-62 melanoma 98% | LOX IMVI melanoma 92.5% | SK-MEL-28 melanoma 111%

O=C1/C(=C\c2cn(CC(O)CN3CCCCC3)c3ccccc23)c2ccccc2N1c1c(Cl)cccc1Cl (stereo not given)
active: DU-145 prostate -99.8% | K-562 leukemia -35.6% | MALME-3M melanoma -65.9% | MDA-MB-231 breast -81.6% | RXF 393 renal -87.6% | SF-268 CNS -76.8% | SF-295 CNS -82.7% | SF-539 CNS -82.4% | UACC-257 melanoma -98.1% | M14 melanoma -81.1% | HCT-15 colon -72.8% | HT29 colon -85% | SNB-75 CNS -98.6% | SNB-19 CNS -71.2% | U251 CNS -93.8% | PC-3 prostate -88.7% | SK-MEL-5 melanoma -100% | UACC-62 melanoma -84% | LOX IMVI melanoma -85.1% | SK-MEL-28 melanoma -94.4%

CC(C)(C)c1cc(C(=O)Nc2cc3ccccc3cc2C(=O)NCCN)cc(C(C)(C)C)c1
active: DU-145 prostate -96.9% | K-562 leukemia -76.9% | MALME-3M melanoma -38.1% | MDA-MB-231 breast -79.9% | RXF 393 renal -90.4% | SF-268 CNS -80.7% | SF-295 CNS -85.5% | SF-539 CNS -68.8% | UACC-257 melanoma -36.1% | M14 melanoma -81.2% | HCT-15 colon -83.4% | HT29 colon -79.6% | SNB-75 CNS -92.2% | SNB-19 CNS -69% | U251 CNS -85.4% | PC-3 prostate -93% | SK-MEL-5 melanoma -39.7% | UACC-62 melanoma -69.4% | LOX IMVI melanoma -89.9% | SK-MEL-28 melanoma -80.9%

COc1ccc2nc3cc(Cl)ccc3c(Nc3ccc(O)cc3)c2c1
inactive: DU-145 prostate 48.4% | K-562 leukemia 54.8% | MALME-3M melanoma 83.5% | MDA-MB-231 breast 84.4% | RXF 393 renal 83.2% | SF-268 CNS 72.8% | SF-295 CNS 84.9% | SF-539 CNS 80.8% | UACC-257 melanoma 102% | M14 melanoma 94.8% | HCT-15 colon 52.9% | HT29 colon 57.9% | SNB-75 CNS 89.6% | SNB-19 CNS 81.9% | U251 CNS 70.5% | PC-3 prostate 89.2% | SK-MEL-5 melanoma 88.6% | UACC-62 melanoma 80.4% | LOX IMVI melanoma 43.5% | SK-MEL-28 melanoma 107%

CCCCCCCCCCCCCCCCCCNC(=S)N/N=C/c1ccc(OC)c(OC)c1
inactive: DU-145 prostate 102% | K-562 leukemia 98.8% | MALME-3M melanoma 87.4% | MDA-MB-231 breast 92.7% | RXF 393 renal 110% | SF-268 CNS 98.7% | SF-295 CNS 95.7% | SF-539 CNS 93.6% | UACC-257 melanoma 100% | M14 melanoma 104% | HCT-15 colon 88.4% | HT29 colon 99.9% | SNB-75 CNS 88.2% | SNB-19 CNS 94% | U251 CNS 90.1% | PC-3 prostate 92.1% | SK-MEL-5 melanoma 95.3% | UACC-62 melanoma 86.1% | LOX IMVI melanoma 95.2% | SK-MEL-28 melanoma 100%

— PubChem BioAssay (NCI)
